From PubChem BioAssay (NCATS)
Inconclusive results are not listed. Values without a mark were called inactive. Calls follow the shape of the dose curve; as a rule, active = well fitted cell-killing curve with a large enough effect; inconclusive = small, poorly fitted or top-dose-only effect; inactive = flat fitted curve, though single readings scatter.

Test: Cell Viability - LYMP2-026 (AID 989); also: nearly all actives have a fitted effect of over 50% in size
Details: LYMP2-026 lymphoblastoid cell viability, qHTS; series mostly up to 92.2 µM; activity change, negative = cytotoxic: at the top concentration
How it was run: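 Cells are seeded at 2500 per well and held 5 hr at 37 C. Compounds are added in concentration series for 24 hr, then CellTiter-Glo reagent is applied and luminescence read.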
% is scaled to controls: 0 for no effect and ±100 for the full control effect.

Compound	activity change, negative = cytotoxic [%]
FC(F)(F)c1cccc(Cl)c1	1.05
Cc1cccc(C(=O)O)c1	0.468
CCN(Cc1ccccc1)c1ccccc1	-6.66
CC(C)(O)CCC(C)(C)O	4.11
OCCO	-0.0885
CNC(=O)N(c1ccccc1)c1ccccc1	4.22
Nc1cccc(S(=O)(=O)O)c1	3.31
O=C(O)CCSSCCC(=O)O	-1.36
C1COC1	4.87
C[C@@H]1CC2(OC3C[C@@]4(C)C5=CC[C@H]6C(C)(C)C(O[C@@H]7OC[C@@H](O)[C@H](O)[C@H]7O)CC[C@@]67C[C@@]57CC[C@]4(C)C31)OC(O)C1(C)OC21 (some centres not stated)	-13.7
c1ccc2c(c1)ccc1ncccc12	7.45
Cc1ccc2cccnc2c1	-3.8
O=C(Cl)c1cccc([N+](=O)[O-])c1	-13
CC(C)c1ccccc1	0.573
Cc1cccc(C)c1O	-1.65
ClCCl	-2.55

Compound	activity change, negative = cytotoxic [%]
NC(=O)c1cccc([N+](=O)[O-])c1	-8.7
O=[N+]([O-])c1cccc(C(F)(F)F)c1	-15.5
Nc1cccc([N+](=O)[O-])c1	8.06
CCOc1cc(OCC)c(C(C)=O)cc1OCC	6.51
COC(=O)CC#N	1.26
CC(=O)Nc1ccc(N)cc1	3.05
C1CCC2OC2C1 (configuration not stated)	3.29
O=C1CCCCC1	-0.581
OC1CCCC1	2.54
O=C1NC(=O)c2cc([N+](=O)[O-])ccc21	-0.824
BrC(Br)C(Br)Br	-0.36
CCCCC(=O)N(C)C	-0.578
CCOc1ccc(NC(C)=O)cc1N	-0.873
Cc1ccc(N(C)C)cc1	3
Nc1ccc(F)cc1F	0.533
Nc1cc(S(=O)(=O)O)ccc1O	6.79
